Source: PubChem (National Center for Advancing Translational Sciences (NCATS))
A selection: hits, their analogues and other compounds. The true share with any hit is near 21%.
Pf growth 96h – P. falciparum growth inhibition at 96 hours; P. falciparum luciferase reporter growth, 96 h; Potency, µM (series often up to 28.7 µM), inactives show at the highest dose activity change, negative = inhibition, actives largely listed as inhibitors; actives 6.9% (n = 320,000); AID 504834; note: potency is the fitted concentration of half-maximal effect; % is set by controls: 0 for no effect and ±100 for the full control effect
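Plates of compound plus infected erythrocytes (2% hematocrit, 0.05% parasitemia final) incubate 96 hours, 37 C, 5% CO2. Detection reagent added; reduced luminescence from the parasites' luciferase reporter flags inhibition.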
Shiga inhibitor – inhibitors of Shiga toxin in Vero cells. Vero cells, Shiga toxin protein synthesis inhibition reporter. inhibition, % at 38.7 µM. actives 9.2% (n = 290,000); in the data active = inhibition mostly above about 28%, no sharp cut-off; inactive = mostly below about 43%; note: 0% is about no effect
HCMV inh – human cytomegalovirus inhibition; HFF cells, HCMV-luciferase reporter, 72 h; hits give low values; activity change, negative = inhibition, % at 57.5 µM; actives 4.5% (n = 410,000); AID 1259415; in the data active = activity change below about -60%; inconclusive = no clear call, values can overlap the other calls; inactive = above about -39%; note: % is set by controls: 0 for no effect and ±100 for the full control effect
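Two compound doses tested in HFFs infected with HCMV-luciferase, MOI 1 PFU/cell, 72 h at 37C. Lysate luminescence read with OneGlo; data normalized against buffer-only and 10uM Salinomycin inhibitor controls.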
HCV inh – HCV inhibition | Huh7.5.1 HCVcc-Cre infection, luciferase reporter, 44 h | Potency, µM (top dose mostly 41.8 µM), for the others: top-dose activity change, negative = inhibition, most hits filed as inhibitors | actives 3.4% (n = 340,000); note: potency is the fitted concentration of half-maximal effect; % is set by controls: 0 for no effect and ±100 for the full control effect
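Reporter virus HCVcc-Cre (~0.5 moi) infects cells exposed to compound; seeding density 1,000 cells/well with 4 h settling beforehand. Luminescence, 15 sec read, taken 44 h post-infection following a 15 min RT substrate incubation.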
Pf growth 48h – P. falciparum growth inhibition at 48 hours (one generation) | P. falciparum luciferase growth in erythrocytes, 48 h | Potency, µM (highest dose often 28.7 µM), inactives show at the highest dose activity change, negative = inhibition, actives largely listed as inhibitors | actives 5.9% (n = 310,000); note: potency is the fitted concentration of half-maximal effect; % is set by controls: 0 for no effect and ±100 for the full control effect
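Luciferase-expressing P. falciparum in infected erythrocytes (2% hematocrit, 0.1% parasitemia final) in RPMI 1640/0.5% Albumax were exposed to compound for 48 hours at 37 C, 5% CO2; growth read as luminescence.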
CHX counter – affects cycloheximide protein synthesis inhibition readout, counter-screen; max response, %; AID 2314; actives 12% (n = 300,000); cell reporter, cycloheximide protein synthesis inhibition counterscreen; in the data active = max response mostly above about 13%, no sharp cut-off; inactive = mostly below about 14%; note: read at 38.3 µM for the half of the compounds with a filed dose; 0% is about no effect
* marks the source's active call; other numbers are inactive results; ? = inconclusive; / = no result shown; + = active, no number. Unless noted, calls come from the whole dose curve; as a rule, active = well fitted inhibition curve with a large enough effect; inconclusive = small, poorly fitted or top-dose-only effect, or another doubt; inactive = no such curve, though single readings can be large or run the other way.

SMILES | Pf growth 96h | Shiga inhibitor | HCMV inh | HCV inh | Pf growth 48h | CHX counter
Cc1ccc(S(=O)(=O)NC2CCSC2=O)cc1C (centres undefined) | -2% | / | -28 | 17% | 13% | /
O=C(Cc1cccs1)N[C@H]1CC[C@@]23CCCN2C(=O)CCC[C@H]3[C@H]1Cc1ccccc1 | / | / | -4 | / | / | /
Cc1ccc(C)c(N2CCN(c3nc4ccccc4c4nc(-c5cccnc5)nn34)CC2)c1 | / | / | 1 | / | / | /
Cc1cc(C)cc(NC(=O)C2CCCN2S(=O)(=O)c2ccc3c(c2)n(C)c(=O)c(=O)n3C)c1 (centres undefined) | -12% | -2 | -16 | 1% | 5% | -2
COC(=O)c1ccc(NC(=O)CSCc2ccccc2)cc1 | 27% | 49 | / | -2% | / | 14
CCN(CC)S(=O)(=O)c1ccc2c(c1)N(CC(=O)Nc1ccc(Cl)cc1)C(=O)C1CCCN21 (centres undefined) | / | / | -4 | / | / | /
CCNC(=S)Nc1cccc([N+](=O)[O-])c1 | 17% | -1 | / | 5% | 47% | -3
C=CCc1c(C)nc2nc(SCC(=O)Nc3ccc(C)c(C)c3)nn2c1C | / | / | -100* | / | / | /
CCOc1cc(CNc2ccc(N(C)C)cc2)cc(Br)c1OCC(=O)NC(C)(C)C | ? | 38* | -18 | 11µM* | 0.66µM* | 36*
CCOc1cc(NS(=O)(=O)c2ccccc2)c(OCC)cc1NC(=O)c1ccco1 | / | -14 | -101* | -7% | -13% | 1
CC1(C)CC(=O)C=C(c2cccc3c2sc2ccccc23)C1 | 11% | / | -20 | ? | -9% | /
CCc1ccc(NC(=O)Nc2ccc3c(c2)CCC3)cc1 | 22% | 62* | 60 | -3% | 47% | 32*
CCc1c2c(nc3ccc(OC(=O)N4CCC(N5CCCCC5)CC4)cc13)-c1cc3c(c(=O)n1C2)COC(=O)[C@]3(O)CC | -30% | / | -92* | -13% | -14% | /
Cc1c(-c2ccccc2)n(-c2ccccc2O)c2nc3c(c(=O)n(C)c(=O)n3C)n12 | / | / | -64* | / | / | /
COc1ccc(Nc2ccc([N+](=O)[O-])cn2)cc1 | -17% | 38* | 21 | -15% | 73% | 37*
O=C(NCc1ccccc1C(F)(F)F)C12CN(Cc3ccccc3)CC1C(c1ccc([N+](=O)[O-])cc1)=NO2 (centres undefined) | ? | 41 | 9 | ? | 3.3µM* | 18*
COc1ccccc1OCc1cc(C(=O)N(C)CCC2CCOCC2)no1 | / | / | 16 | / | / | /
CCC(=O)c1cn(CC(=O)Nc2ccc(F)cc2)c2ccccc12 | / | / | -3 | / | / | /
NS(=O)(=O)c1ccc(CCNC(=O)C2CCCN(S(=O)(=O)c3cccnc3)C2)cc1 (centres undefined) | 7.4µM* | 2 | 8 | 6% | / | -7
Cc1ccc(NC(=O)COC(=O)c2c(-c3ccccc3)noc2C)cc1 | ? | / | -8 | ? | ? | /
Cc1ccc(OCCCN2CCOCC2)cc1 | ? | 20* | 6 | 22% | 39% | 20*
Cc1ccc(C)c(NC(=O)COC(=O)c2cccc(S(=O)(=O)N3CCCC3)c2)c1 | / | / | -11 | / | / | /
C=CCNC(=S)Nc1cccc([N+](=O)[O-])c1 | 7% | -9 | -90* | -4% | -4% | -4
CCOc1ccc(C(=O)Nc2ccc(N3CCN(S(C)(=O)=O)CC3)cc2)cc1[N+](=O)[O-] | 9.3µM* | 13 | -32 | -1% | -4% | -2
CNc1nnc(Sc2ncccc2[N+](=O)[O-])s1 | ? | -2 | -17 | -6% | 9.3µM* | -3
SMILES | Pf growth 96h | Shiga inhibitor | HCMV inh | HCV inh | Pf growth 48h | CHX counter
O=C(Nc1ccc2sccc2c1)c1cccc(N2C(=O)CCC2=O)c1 | 60% | 92* | -39 | 12% | 5% | 37*
C=CCN(CC=C)CC(O)Cn1c2ccccc2c2ccccc21 (centres undefined) | ? | 5 | 16 | -27% | 5.9µM* | -6
O=C(/C=C/Nc1ccc(F)c(Cl)c1)c1ccco1 | / | 142* | 107 | ? | 89% | 68*
Cc1nc(-c2ccc(NC(=O)CC(C)C)cc2)cs1 | 63% | + | -76* | -21% | 152% | 38*
O=c1c2ccccc2[nH]c(=S)n1-c1ccc2c(c1)OCO2 | 10% | -20 | -11 | 3% | 12µM* | -4
COc1ccc(OC)c(-n2nnnc2SCC(=O)Nc2ccc3c(c2)OCCO3)c1 | 10µM* | -1 | 1 | ? | 31% | -1
